The supplement of paper PMC12340641
± gives the standard deviation of the averaged measurements.

Tests used:
[1] = molecular target: IKZF1 (dCK*-IKZF1 fusion in HEK293FT) (UniProt Q13422); assay: inhibition of IKZF1 HTRF signal (DMSO = 0%, pomalidomide 10 uM = 100%); higher = lower IKZF1 protein level; details: compound concentration: 5 uM, overnight (~20 h)
In short: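 Compound was tested at 5 μM in single wells on HEK293FT cells (2000/well, 384-well) stably carrying an IKZF1 fusion, overnight at 37 °C. Total IKZF1 was measured in lysates with a commercial HTRF antibody kit as the background-subtracted 665/620 nm time-resolved FRET ratio. The reported figure is percent inhibition of IKZF1 signal, scaled per plate between vehicle and a reference degrader. The vehicle anchor was 0% and the degrader anchor 100%.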

HEK293FT dCK*-only = assay: relative growth in counter assay (no AraC = 100%, AraC + DMSO = 0%); higher = more growth rescue independent of IKZF1; details: compound concentration: 5 uM; AraC concentration: 0.3 uM; overnight pretreatment + 4 days AraC
In short: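 For this counter assay, relative growth was normalised on each plate to two kinds of reference wells. HEK293FT cells expressing only an engineered kinase construct (300/well, 384-well) were treated with 5 μM compound 2 h after seeding, then after overnight at 37 °C with a nucleoside suicide substrate at 0.3 μM plus medium for 4 days. On day 5, Hoechst 33342-stained nuclei were counted by imaging, taking wells without suicide substrate as 100% and substrate plus vehicle as 0%.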

HEK293FT dCK*-IKZF1 = assay: relative growth recovery (pomalidomide 10 uM = 100%, DMSO = 0%); higher = more growth rescue (IKZF1 fusion degradation); details: compound concentration: 5 uM; AraC concentration: 0.3 uM; overnight pretreatment + 4 days AraC
In short: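 HEK293FT cells stably expressing an engineered deoxycytidine kinase–IKZF1 fusion were seeded at 300 per well in 384-well plates and given 5 μM compound 2 h later. After overnight incubation at 37 °C, a nucleoside suicide substrate at 0.3 μM was added with medium for 4 days, and on day 5 Hoechst 33342-stained nuclei were counted by whole-well imaging. Growth recovery was normalised per plate between a reference degrader and vehicle, set to 100% and 0% respectively, and the values are means of duplicates run on different days.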

Sequence of IKZF1 (dCK*-IKZF1 fusion in HEK293FT) (Q13422 whole entry, looked up, the tested form may be a part): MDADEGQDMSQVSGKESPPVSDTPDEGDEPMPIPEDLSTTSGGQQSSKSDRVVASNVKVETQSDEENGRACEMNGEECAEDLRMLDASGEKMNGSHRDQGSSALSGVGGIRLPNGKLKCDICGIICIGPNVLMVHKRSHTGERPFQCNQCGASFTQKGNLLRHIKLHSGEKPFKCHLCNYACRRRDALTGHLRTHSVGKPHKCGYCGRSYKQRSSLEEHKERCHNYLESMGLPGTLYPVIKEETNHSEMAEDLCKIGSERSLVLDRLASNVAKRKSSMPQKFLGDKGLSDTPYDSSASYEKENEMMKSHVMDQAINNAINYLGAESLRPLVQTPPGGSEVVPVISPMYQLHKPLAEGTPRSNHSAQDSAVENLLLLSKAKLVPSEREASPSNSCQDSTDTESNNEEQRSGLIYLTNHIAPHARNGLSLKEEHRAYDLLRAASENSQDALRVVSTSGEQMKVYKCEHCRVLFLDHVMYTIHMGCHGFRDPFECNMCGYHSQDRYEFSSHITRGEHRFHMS

| SMILES | inhibition of IKZF1 HTRF signal [1] [%] | relative growth in counter assay (HEK293FT dCK*-only) [%] | relative growth recovery (HEK293FT dCK*-IKZF1) [%] |
| --- | --- | --- | --- |
| NCC1(CC(=O)O)CCCCC1 | -1.54 | -10.5 | -0.56 |
| CN(C)C(=S)SSC(=S)N(C)C | -13.8 | -35.1 | -12.7 |
| O=[N+]([O-])c1ccc(Cl)c([N+](=O)[O-])c1 [2,4-dinitrochlorobenzene] | 7.2 | -34.1 | -12.8 |
| CC[C@H]1CN2CCc3cc(OC)c(OC)cc3C2C[C@@H]1CC1NCCc2cc(OC)c(OC)cc21 (some centres undefined) | 38.3 | -34.9 | -12.4 |
| C[C@H]1CCC/C=C/C2C[C@H](O)C[C@H]2[C@H](O)/C=C/C(=O)O1 (some centres undefined) [brefeldin-a] | 2.49 | -32.6 | -10 |
| COc1cc2c(c(OC)c1OC)-c1ccc(OC)c(=O)cc1[C@@H](NC(C)=O)CC2 [Colchicine] | 17.9 ± 34 | -33.57 ± 0.13 | -12.2 ± 0.36 |
| C[C@@]12C(=O)OC(=O)[C@]1(C)[C@H]1CC[C@@H]2O1 [cantharidin] | 15.8 | 3.7 | -4.16 |
| CCCCCCCCCCC(=O)O[C@H]1CC[C@H]2[C@@H]3CCC4=CC(=O)CC[C@]4(C)[C@H]3CC[C@]12C [Testosterone (undecanoate)] | -31.5 | 4.31 | -0.23 |
